The target of experiment [1] is Rap guanine nucleotide exchange factor 3 (Homo sapiens) (UniProt O95398). The experiment in a line: Confirmatory qHTS for antagonist of cAMP-regulated guanine nucleotide exchange factor 3 (EPAC1) (AID 1645880).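 For activity, negative = inhibition: plate controls were DMSO only for no effect and full effect of the ATA control for full effect.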 Note: nearly all actives have a fitted effect of over 55% in size. Note: potency is the fitted concentration of half-maximal effect. As to conditions: EPAC1 Rap1B-BODIPY-GDP exchange, fluorescence; activity, negative = inhibition: at 115 µM (top of the series). In a few lines:
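Released BODIPY-GDP fluoresces less than Rap1-bound BODIPY-GDP; the signal is followed at 480/540 nm at 5-min intervals over 30 min, after 5 min at room temperature. Reactions contain 100 nM EPAC1, 250 nM RAP1B-BODIPY-GDP and 50 uM GDP; results are normalized to ATA and DMSO.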
Background: In qHTS, concentration-response curves come from the screen itself.

Experiment [2] has the same target. The experiment in a line: Confirmatory qHTS for agonist of cAMP-regulated guanine nucleotide exchange factor 3 (EPAC1) (AID 1645881).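 Note: EPAC1 catalysed release of BODIPY-GDP from Rap1B seen as fluorescence loss; 100% = effect of cAMP agonist control; nearly all actives have a fitted effect of over 75% in size.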
Experiment [3] concerns the target Rap guanine nucleotide exchange factor 4 (Homo sapiens) (UniProt Q8WZA2). As to the kind of experiment: Confirmatory qHTS for agonist of cAMP-regulated guanine nucleotide exchange factor 4 (EPAC2) (AID 1645884).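 Note: nucleotide exchange releases bodipy-GDP from Rap1 and this lowers its fluorescence; % is set by controls: 0 for no effect and ±100 for the full control effect; nearly all actives have a fitted effect of over 65% in size.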
Experiment [4] deals with Rap guanine nucleotide exchange factor 3 (Homo sapiens) (UniProt O95398). The experiment in a line: Counterscreen qHTS for antagonist of cAMP-regulated guanine nucleotide exchange factor 3 (EPAC1) (AID 1645888). Note: % of control where 0% means no effect. In a few lines:
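Measured: fluorescence of BODIPY-GDP bound to Rap1B, which falls as exchange proceeds. Conditions include 50 uM competing GDP, 5 and 30 min reads, and a later cAMP challenge for antagonist detection.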
In general terms: A counterscreen serves to expose hits that act by an unwanted route or on another target.

Experiment [5] has as its target DNA dC->dU-editing enzyme APOBEC-3G (Homo sapiens) (UniProt Q9HC16). As to the kind of experiment: qHTS for inhibitors of Vif-A3G interactions: Validation (AID 588379). Note: 0% is about no effect. In a few lines:
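Yellow fluorescence (Ex 488, Em 500-530) of Vif-coexpressing HeLa A3G-eYFP cells, scanned by Acumen cytometer, reports blocked A3G degradation. Cells plated at 700/well overnight at 37 deg C before compound addition, then a further overnight compound incubation at 37 deg C.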

In experiment [6] the target is Rap guanine nucleotide exchange factor 4 (Homo sapiens) (UniProt Q8WZA2). As to the kind of experiment: Confirmatory qHTS for antagonist of cAMP-regulated guanine nucleotide exchange factor 4 (EPAC2) (AID 1645885). Note: nearly all actives have a fitted effect of over 25% in size. Note: potency is the fitted concentration of half-maximal effect.
Experiment [7] deals with Lysosomal acid glucosylceramidase (Homo sapiens) (UniProt P04062). The experiment in a line: Glucocerebrosidase-p2 (AID 348; in the data active = potency below about 10 µM; note: potency is the fitted concentration of half-maximal effect). The note with it: purified GBA, blue fluorogenic substrate, 40 min. In short, it runs like this: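 Normal human glucocerebrosidase (0.2 nM) with blue fluorogenic substrate (80 uM final) in citrate/phosphate pH 5.9 with 10mM sodium taurocholate, 0.01% tween-20; 40 min RT, NaOH/glycine stop; fluorescence Ex 365/Em 440; AC50 from a titration from 0.6 nM upwards.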

Experiment [8] can be described thus: AP1 Signaling Pathway (AID 357; active = well fitted curve in either direction with a large enough effect, not every such curve was filed as active; note: % is set by controls: 0 for no effect and ±100 for the full control effect). The note with it: ME-180 (cervical carcinoma) AP-1-bla reporter, EGF-induced, beta-lactamase ratio, 5 h; at 7.69 µM (top of the series) unless noted. In a few lines:
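AP-1-bla ME-180 cells with beta-lactamase reporter under AP-1 response element, stimulated with EC50 EGF; compounds titrated, 5 hours at 37 degrees Celsius. CCF4 read at 460/530 nm ratio; positive and negative modulators judged by AC50.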

Experiment [9] can be described thus: NFAT Signaling Pathway (AID 444; active = well fitted curve in either direction with a large enough effect, not every such curve was filed as active;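 note: carbachol stimulus at about its EC50 of 1 µM final; % is set by controls: 0 for no effect and ±100 for the full control effect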). As to conditions: Jurkat NFAT-bla M1, carbachol, beta-lactamase ratio, 5 h; at 7.69 µM (top of the series) unless noted. In a few lines:
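Jurkat cells carrying an NFAT-driven β-lactamase reporter and co-transfected muscarinic M1 receptor were treated with compound plus carbachol (1 uM final, an EC50 level) for 5 h at 37 °C. CCF4 loading followed for 1 h at RT; 460/530 nm ratio gave %activity.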

Experiment [10] concerns the target Glucocorticoid receptor (Homo sapiens) (UniProt P04150). The experiment in a line: GR-GFP Redistribution (AID 450;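 active = compounds whose dose series gives a full or clear partial fitted curve of increased nuclear translocation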; note: potency is the fitted concentration of half-maximal effect). As to conditions: U2OS GR-GFP nuclear translocation, laser cytometry, 2 h.
The target is the same in experiment [11]. As to the kind of experiment: GR-EFC Redistribution (AID 451; calls by dose curve; note: potency is the fitted concentration of half-maximal effect). As to conditions: CHO-K1 GR-EFC translocation, beta-gal luminescence, 2 h. In a few lines:
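CHO-K1 cells stably expressing nuclear-localized β-gal enzyme acceptor and GR fused C-terminally to the enzyme donor fragment; ligand-driven nuclear translocation restores β-gal by complementation. Compounds titrated up to 46 uM final, 2 h at 37 °C; luminescence read.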

The target in experiment [12] is 3',5'-cyclic-AMP phosphodiesterase 4B (Homo sapiens) (UniProt Q07343). The experiment in a line: qHTS Assay for Inhibitors of PDE-IV (AID 607; active = well fitted activation curve with a large enough effect in the main read-out, with a control signal flat, not every such curve was filed as active; note: % of control where 0% means no effect). In short, it runs like this: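 The readout is membrane depolarisation from a cAMP-sensing CNG channel, detected with a potential dye at ex 535/em 590. Cells were HEK293-derived (endogenous PDE-IV) at 1000 cells/well, titrated up to 22.9 uM final.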

Experiment [13] in a line: Confirmation and Secondary Assay for Modulators of Hemoglobin Beta Chain Splicing at IVS2 654 locus (AID 910).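 Note: per-well total GFP intensity by laser scanning cytometry after 2-day treatment; % of control where 0% means no effect.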 In short, it runs like this: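 HeLa cells stably carrying EGFP interrupted by mutant beta-globin IVS2-654 intron (CMV-driven) were treated with compound for 2 days at 37C; corrected splicing was scored as total peak GFP intensity per well (488 nm excitation, 500-520 nm emission).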

Experiment [14] is described as follows: Confirmation and Secondary Assay for Modulators of Hemoglobin Beta Chain Splicing at IVS2 705 locus (AID 930).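 Note: HeLa cells stably expressing the EGFP-705 splicing reporter; GFP fluorescence per well restored by corrected splicing of the IVS2-705 intron in EGFP; % of control where 0% means no effect.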 In a few lines: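 Per-well GFP, captured at 1 x 8 µm resolution with 488 nm excitation, served as the read-out for HeLa EGFP-705 cells incubated 2 days with test compound versus DMSO.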
For experiment [15], the target named is Ubiquitin carboxyl-terminal hydrolase 1 (Homo sapiens) (UniProt O94782). The experiment in a line: Inhibitors of USP1/UAF1: Pilot qHTS (AID 504865).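 Note: rhodamine fluorescence freed from ubiquitin-rhodamine substrate followed over time; top concentration of the series differs between compounds; % is set by controls: 0 for no effect and ±100 for the full control effect; nearly all actives have a fitted effect of over 35% in size.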 In short, it runs like this: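 Enzyme-free wells gave the negative control, while test wells held 1nM USP1/UAF1 preincubated with compound for 15 min at room temperature. Ub-Rho at 150nM final started the reaction, and fluorescence at 480/540 nm was recorded kinetically.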

Experiment [16] addresses Cytochrome P450 1A2 (Homo sapiens) (UniProt P05177). As to the kind of experiment: p450-cyp1a2 (AID 410; calls by dose curve; note: potency is the fitted concentration of half-maximal effect). In short, it runs like this:
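Read-out is luminescence from luciferin produced by CYP1A2 demethylation of Luciferin-ME (100uM, at Km). Detection reagent stopped the 60 min NADPH-dependent reaction; signals were normalized to 57 uM furafylline.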

Experiment [17] in a line: Stat Signaling Pathway (AID 446; active = well fitted curve in either direction with a large enough effect, not every such curve was filed as active;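 note: ME-180 cervical cancer cells given 40 pM IL-6 alongside compound; SIE-controlled beta-lactamase reporter measured as 460/530 nm FRET emission ratio; % is set by controls: 0 for no effect and ±100 for the full control effect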). In a few lines: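 Emission at 460 and 530 nm (excitation 405 nm) reports SIE-controlled beta-lactamase in ME-180 cells. Cells received compound with 40 pM IL-6 for 5 hrs at 37 C; data scaled between 300 pM IL-6 and 125 nM JAK-inhibitor controls.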
The target in experiment [18] is Mitogen-activated protein kinase 10 (Mus musculus) (UniProt Q61831). As to the kind of experiment: JNK3 AlphaScreen Assay (AID 530; active = well fitted curve in either direction with a large enough effect, not every such curve was filed as active;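 note: kinase came from lysate of stimulated human HepG2 cells; signal reports phosphorylation of biotinylated GST-cJun 1-79 at Ser73 with 10 µM ATP; % is set by controls: 0 for no effect and ±100 for the full control effect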). In short, it runs like this:
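Biotinylated GST-cJun(1-79) served as substrate for JNK3 in HepG2 lysates stimulated with IL-1beta and TNF-alpha. ATP was 10 uM final, pH 7.6. Ser73 phosphorylation was quantified by AlphaScreen (680 nm excitation).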
For orientation: Alpha assays give light when donor and acceptor beads are brought close together.

Experiment [19] has as its target Cytochrome P450 3A4 (Homo sapiens) (UniProt P08684). The experiment in a line: qHTS Assay for Activators of Cytochrome P450 3A4 (AID 885). Note: nearly all actives have a fitted effect of over 65% in size. In short, it runs like this:
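Activators are scored by enhanced luminescence from CYP3A4 conversion of luciferin-PPXE (25uM, equal to KM) to luciferin, after 60 min at RT with an NADPH-regenerating system.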

For experiment [20], the target named is Cytochrome P450 2C19 (Homo sapiens) (UniProt P33261). The experiment in a line: qHTS Assay for Inhibitors and Substrates of Cytochrome P450 2C19 (AID 899). Note: potency is the fitted concentration of half-maximal effect; nearly all actives have a fitted effect of over 60% in size. In a few lines: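 In 50mM KPO4, the reaction held 5nM enzyme and KM-level (10uM) Luciferin-H EGE; it ran 60 min at 37C after NADPH regeneration and a 10 min compound preincubation. Luminescence values were scaled to 57uM ketoconazole as complete inhibition.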

Experiment [21] deals with Dual specificity protein kinase CLK4 (Homo sapiens) (UniProt Q9HAZ1). The experiment in a line: qHTS Assay for Inhibitors of CDC-like Kinase 4 (ADP-FP Assay) (AID 1795).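 Note: recombinant human CLK4 phosphorylating RS repeat peptide at 1 µM ATP; % is set by controls: 0 for no effect and ±100 for the full control effect; nearly all actives have a fitted effect of over 60% in size.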 In a few lines: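 Kinase activity was followed as ADP output, converted from fluorescence polarization with a calibration curve. Reactions ran one hour at low ATP (1 uM) with RS peptide substrate.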

Values without a mark were called inactive. Records with an inconclusive call do not appear. Calls of active or inactive are those of the source. Unless noted, calls come from the whole dose curve; as a rule, active = well fitted curve in the direction sought with a large enough effect; inconclusive = small, poorly fitted or top-dose-only effect, or another doubt; inactive = no such curve, though single readings can be large; an effect the other way counts as inactive or inconclusive.

Chain of Glucocorticoid receptor (Homo sapiens) (P04150 whole entry, looked up): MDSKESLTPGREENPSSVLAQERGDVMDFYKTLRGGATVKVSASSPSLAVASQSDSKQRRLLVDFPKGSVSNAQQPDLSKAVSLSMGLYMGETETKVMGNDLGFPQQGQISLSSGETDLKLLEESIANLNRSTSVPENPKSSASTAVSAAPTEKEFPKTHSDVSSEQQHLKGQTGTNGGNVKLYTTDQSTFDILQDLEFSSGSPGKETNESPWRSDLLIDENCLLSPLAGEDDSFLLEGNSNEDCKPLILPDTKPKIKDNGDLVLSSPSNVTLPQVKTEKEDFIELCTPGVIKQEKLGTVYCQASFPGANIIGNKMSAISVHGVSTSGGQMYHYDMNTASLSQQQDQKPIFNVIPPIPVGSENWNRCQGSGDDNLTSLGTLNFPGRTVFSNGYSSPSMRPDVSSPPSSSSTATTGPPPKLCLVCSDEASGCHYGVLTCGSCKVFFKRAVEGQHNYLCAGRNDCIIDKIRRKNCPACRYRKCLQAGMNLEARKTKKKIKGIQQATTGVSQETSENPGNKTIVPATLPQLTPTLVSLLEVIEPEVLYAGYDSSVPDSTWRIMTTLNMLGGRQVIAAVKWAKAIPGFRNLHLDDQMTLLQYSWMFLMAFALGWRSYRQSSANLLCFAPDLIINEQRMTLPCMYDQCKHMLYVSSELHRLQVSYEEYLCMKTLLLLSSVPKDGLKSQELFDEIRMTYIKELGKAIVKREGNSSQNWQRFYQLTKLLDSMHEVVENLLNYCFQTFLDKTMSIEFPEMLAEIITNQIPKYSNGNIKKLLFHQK
Chain of Lysosomal acid glucosylceramidase (Homo sapiens) (P04062 whole entry, looked up): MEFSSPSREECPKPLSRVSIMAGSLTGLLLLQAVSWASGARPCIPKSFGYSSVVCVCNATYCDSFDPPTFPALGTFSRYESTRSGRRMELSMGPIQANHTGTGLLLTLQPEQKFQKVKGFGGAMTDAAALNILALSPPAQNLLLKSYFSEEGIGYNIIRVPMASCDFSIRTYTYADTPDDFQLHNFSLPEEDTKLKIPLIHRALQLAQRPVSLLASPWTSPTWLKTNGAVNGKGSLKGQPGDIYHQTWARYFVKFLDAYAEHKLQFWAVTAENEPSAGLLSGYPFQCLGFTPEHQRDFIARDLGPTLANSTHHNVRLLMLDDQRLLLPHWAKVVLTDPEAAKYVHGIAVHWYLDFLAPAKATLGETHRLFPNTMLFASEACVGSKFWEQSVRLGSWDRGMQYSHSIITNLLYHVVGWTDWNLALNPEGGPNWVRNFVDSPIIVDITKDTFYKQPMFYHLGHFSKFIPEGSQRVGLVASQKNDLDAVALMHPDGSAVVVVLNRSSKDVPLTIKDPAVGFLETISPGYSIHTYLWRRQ
Chain of Rap guanine nucleotide exchange factor 4 (Homo sapiens) (Q8WZA2 whole entry, looked up): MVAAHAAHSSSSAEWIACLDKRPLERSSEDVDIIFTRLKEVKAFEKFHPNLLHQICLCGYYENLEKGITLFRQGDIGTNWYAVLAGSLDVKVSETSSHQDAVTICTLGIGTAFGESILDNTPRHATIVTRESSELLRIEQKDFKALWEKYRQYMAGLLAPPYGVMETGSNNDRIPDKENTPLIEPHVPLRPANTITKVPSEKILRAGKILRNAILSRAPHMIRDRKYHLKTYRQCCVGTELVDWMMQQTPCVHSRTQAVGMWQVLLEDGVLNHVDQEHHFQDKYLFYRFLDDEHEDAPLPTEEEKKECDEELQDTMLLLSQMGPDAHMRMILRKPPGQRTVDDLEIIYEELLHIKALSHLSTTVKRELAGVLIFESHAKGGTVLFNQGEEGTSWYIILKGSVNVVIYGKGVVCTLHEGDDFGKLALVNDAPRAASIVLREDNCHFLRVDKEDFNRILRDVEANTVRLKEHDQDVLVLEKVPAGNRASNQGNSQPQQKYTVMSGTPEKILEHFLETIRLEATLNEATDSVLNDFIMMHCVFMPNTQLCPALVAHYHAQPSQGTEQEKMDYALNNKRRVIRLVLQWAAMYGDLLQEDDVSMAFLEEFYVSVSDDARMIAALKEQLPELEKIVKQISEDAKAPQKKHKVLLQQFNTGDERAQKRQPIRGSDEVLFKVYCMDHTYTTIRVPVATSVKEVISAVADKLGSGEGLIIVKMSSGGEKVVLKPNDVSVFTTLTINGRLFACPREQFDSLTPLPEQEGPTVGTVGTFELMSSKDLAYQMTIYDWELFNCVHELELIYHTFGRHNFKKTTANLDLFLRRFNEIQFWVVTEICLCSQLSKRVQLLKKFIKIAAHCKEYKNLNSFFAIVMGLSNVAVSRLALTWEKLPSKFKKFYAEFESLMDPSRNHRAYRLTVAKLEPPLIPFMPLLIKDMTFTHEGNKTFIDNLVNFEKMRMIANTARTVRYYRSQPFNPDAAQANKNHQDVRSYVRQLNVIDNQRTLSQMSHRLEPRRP
Chain of Rap guanine nucleotide exchange factor 3 (Homo sapiens) (O95398 whole entry, looked up): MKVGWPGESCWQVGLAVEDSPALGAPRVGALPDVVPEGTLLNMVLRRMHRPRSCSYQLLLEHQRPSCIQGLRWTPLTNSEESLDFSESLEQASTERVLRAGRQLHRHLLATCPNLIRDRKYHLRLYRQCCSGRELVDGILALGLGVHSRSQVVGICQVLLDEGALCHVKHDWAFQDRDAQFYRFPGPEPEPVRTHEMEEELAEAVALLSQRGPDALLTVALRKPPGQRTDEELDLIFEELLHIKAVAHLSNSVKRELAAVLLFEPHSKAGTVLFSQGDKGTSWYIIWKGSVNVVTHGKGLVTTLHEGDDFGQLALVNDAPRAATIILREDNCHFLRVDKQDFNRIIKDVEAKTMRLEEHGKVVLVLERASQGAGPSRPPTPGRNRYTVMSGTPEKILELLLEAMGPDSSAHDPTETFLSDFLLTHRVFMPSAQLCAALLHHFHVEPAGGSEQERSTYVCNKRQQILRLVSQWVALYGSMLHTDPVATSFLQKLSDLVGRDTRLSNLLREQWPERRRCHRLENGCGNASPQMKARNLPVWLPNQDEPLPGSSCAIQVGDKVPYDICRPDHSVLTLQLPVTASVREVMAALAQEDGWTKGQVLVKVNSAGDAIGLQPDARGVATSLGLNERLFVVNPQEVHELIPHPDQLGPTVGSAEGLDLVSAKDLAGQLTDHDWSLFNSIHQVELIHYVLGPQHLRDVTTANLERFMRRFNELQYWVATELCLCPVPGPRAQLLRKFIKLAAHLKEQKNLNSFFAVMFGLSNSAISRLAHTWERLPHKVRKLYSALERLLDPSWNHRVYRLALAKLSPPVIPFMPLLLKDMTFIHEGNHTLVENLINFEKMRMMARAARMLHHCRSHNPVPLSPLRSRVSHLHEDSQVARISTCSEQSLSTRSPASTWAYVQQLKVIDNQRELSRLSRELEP
Chain of Ubiquitin carboxyl-terminal hydrolase 1 (Homo sapiens) (O94782 whole entry, looked up): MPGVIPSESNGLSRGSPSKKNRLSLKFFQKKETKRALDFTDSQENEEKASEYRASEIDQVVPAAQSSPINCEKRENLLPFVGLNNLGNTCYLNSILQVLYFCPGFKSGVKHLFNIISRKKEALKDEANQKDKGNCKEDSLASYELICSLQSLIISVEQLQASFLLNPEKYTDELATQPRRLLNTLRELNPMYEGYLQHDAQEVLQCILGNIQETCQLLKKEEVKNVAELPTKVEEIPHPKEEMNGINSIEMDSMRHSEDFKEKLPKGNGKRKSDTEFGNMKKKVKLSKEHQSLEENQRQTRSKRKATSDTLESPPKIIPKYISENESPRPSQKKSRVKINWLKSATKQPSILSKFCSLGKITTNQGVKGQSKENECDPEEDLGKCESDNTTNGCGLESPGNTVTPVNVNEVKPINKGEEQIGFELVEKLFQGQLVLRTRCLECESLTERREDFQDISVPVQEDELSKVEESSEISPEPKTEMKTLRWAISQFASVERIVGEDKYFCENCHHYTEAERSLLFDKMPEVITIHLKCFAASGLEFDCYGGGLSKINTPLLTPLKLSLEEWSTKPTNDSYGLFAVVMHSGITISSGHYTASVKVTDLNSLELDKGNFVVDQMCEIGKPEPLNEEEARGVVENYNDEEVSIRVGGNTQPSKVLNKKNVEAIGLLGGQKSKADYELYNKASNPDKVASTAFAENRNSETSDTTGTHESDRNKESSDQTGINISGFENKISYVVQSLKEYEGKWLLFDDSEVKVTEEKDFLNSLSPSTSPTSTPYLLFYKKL
Chain of Cytochrome P450 1A2 (Homo sapiens) (P05177 whole entry, looked up): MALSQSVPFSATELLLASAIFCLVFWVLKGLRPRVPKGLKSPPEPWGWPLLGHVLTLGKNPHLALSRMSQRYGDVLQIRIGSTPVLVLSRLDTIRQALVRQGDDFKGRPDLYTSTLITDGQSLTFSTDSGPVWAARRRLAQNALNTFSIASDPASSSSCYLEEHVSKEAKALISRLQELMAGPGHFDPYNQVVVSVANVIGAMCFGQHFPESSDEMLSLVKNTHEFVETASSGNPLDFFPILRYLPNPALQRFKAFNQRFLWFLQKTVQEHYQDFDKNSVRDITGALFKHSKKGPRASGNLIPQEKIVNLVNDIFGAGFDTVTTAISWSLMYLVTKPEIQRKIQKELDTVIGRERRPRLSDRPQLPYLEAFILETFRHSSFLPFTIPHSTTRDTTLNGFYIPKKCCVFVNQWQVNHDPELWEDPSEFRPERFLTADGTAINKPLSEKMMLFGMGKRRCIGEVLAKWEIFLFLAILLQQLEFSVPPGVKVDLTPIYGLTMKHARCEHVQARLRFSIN
Chain of Cytochrome P450 2C19 (Homo sapiens) (P33261 whole entry, looked up): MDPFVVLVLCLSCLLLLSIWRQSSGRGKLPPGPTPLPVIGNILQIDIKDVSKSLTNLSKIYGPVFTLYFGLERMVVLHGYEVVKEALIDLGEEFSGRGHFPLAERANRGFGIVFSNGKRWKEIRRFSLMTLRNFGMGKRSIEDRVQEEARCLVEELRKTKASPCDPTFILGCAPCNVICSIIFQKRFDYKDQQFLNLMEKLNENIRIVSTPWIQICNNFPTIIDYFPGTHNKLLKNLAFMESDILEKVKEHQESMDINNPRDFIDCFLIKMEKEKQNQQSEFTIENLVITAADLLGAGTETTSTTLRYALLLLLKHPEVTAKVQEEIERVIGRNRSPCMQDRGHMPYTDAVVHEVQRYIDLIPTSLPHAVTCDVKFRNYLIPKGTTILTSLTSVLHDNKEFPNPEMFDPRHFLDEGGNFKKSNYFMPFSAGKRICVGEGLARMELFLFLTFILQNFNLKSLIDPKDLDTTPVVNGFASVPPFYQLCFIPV

On to `COc1ccc(-c2csc(NC(=O)c3ccccc3NS(=O)(=O)c3ccc(F)c(F)c3)n2)cc1`, for which the Potency in experiment [1] is 22.4 µM (active). Moreover, in experiment [2], the Potency entry is “inactive”. In addition, the activation in [3] is -1.62% [at 17.1 µM, percent relative to cAMP agonist control]. The activity change, negative = inhibition in experiment [4] is -3.56% [at 30.8 µM].

As to `C=C1CCC(O)C/C1=C\C=C1/CCCC2(C)C1CCC2C(C)/C=C/C(C)C(C)C` (stereo not drawn), in [5], the call was inactive. Also, the Potency entry in experiment [1], in experiment [2], in experiment [3] and in experiment [6] was “inactive” each time.

Take `O=c1cnc2cnc(OCc3ccccc3)nc2n1CCc1ccccc1`: the Potency in [7] was greater than 11.4 µM; in experiment [10] it was greater than 9.22 µM; in [11], greater than 46 µM; in experiment [6], 31.2 µM (active). Moreover, the activity change, negative = inhibition is -5.47% in experiment [8] and -27.9% in [9]. Also, the Potency entry in experiment [12], in experiment [1], in experiment [2] and in experiment [3] was “inactive” in each case.

In the case of `CC#C[C@@H](CC)c1ccc2ccn(C)c2c1`, the Potency result in [1] and in experiment [2] was “inactive” in each case. Besides, the activation in experiment [3] was 5.93% [at 17.1 µM, percent relative to cAMP agonist control]. Moreover, the activity change, negative = inhibition in experiment [4] was -25.8% [at 30.8 µM].

On to `COCCN(C(=O)c1cc2c(s1)CCCCC2)c1c(N)n(Cc2ccccc2)c(=O)[nH]c1=O`, for which the Potency result in [1], in experiment [2], in experiment [3] and in experiment [4] was “inactive” in each case.

Regarding `COc1ccc(C(=O)N/N=C/c2ccc3cccc(OCc4ccccc4)c3n2)cc1`, the Potency result in experiment [1], in experiment [2], in [3] and in [4] was “inactive” each time.

Turning to `CCOC(=O)C1(O)Oc2cc(OC)cc(OC)c2C(=O)C1c1ccccc1` (stereo not drawn), the Potency result in [13], in [14], in experiment [15], in [1], in experiment [2] and in experiment [3] was “inactive” each time. The Potency result in [6] is “inactive”.

With `O=c1cnc2cnc(Oc3ccccc3)nc2n1Cc1cccs1`, the Potency was greater than 11.4 µM in experiment [7]; 7.94 µM (active) in experiment [16]; greater than 9.22 µM in experiment [10]; greater than 46 µM in experiment [11]; 1.26 µM (active) in [20]; 15.6 µM (active) in experiment [6]. The activity change, negative = inhibition in experiment [9] is -1.41%. The result in experiment [17] and in experiment [19] was inactive. For the same compound, the Potency result in [18], in experiment [1], in [2] and in experiment [3] was “inactive” throughout.

Turning to `COc1ccc(CNc2nc(-c3cccnc3)nc3ccccc23)c(OC)c1`, the Potency was greater than 11.4 µM in experiment [7] and greater than 46 µM in experiment [10]. Besides, the activity change, negative = inhibition in experiment [8] is -16.7%; in experiment [9] it was 6.84%. The result in [17] was inactive. The Potency result in [18], in experiment [21], in experiment [15], in experiment [1], in experiment [2] and in experiment [3] was “inactive” in each case. In experiment [6], the Potency result is “inactive”.

(Values after PubChem BioAssay (NCATS).)
